# Results: PubChem BioAssay AID1159580 (chemical genetic matrix, 2015)
# Several values for one entry are separate records, joined by “and”; a condition that tells them apart may be missing. Identical values can stand only once. Among all 5,500 compounds or so, about 2,000 (36%) were called active. Inconclusive results (about 18%) are left out. This is one part of the list. Unmarked numbers belong to inactive results. No stated cut-off is given here; in the data, active means normalized growth mostly below about 0.91 (no sharp cut-off); inconclusive means no clear call, values can overlap the other calls; inactive means mostly above about 0.92.
# Assay: chemical genetic growth profiling, strain panel (AID 1159580);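 further: tested at 20 µM; growth read once vehicle control cultures reached saturation at 30 °C; 1 = growth at the plate median or of vehicle wells; lower values mean less growth of the strain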
# Conditions: S. cerevisiae deletion strains, growth OD
structure (smiles),measurement,setting,value
CCCC(C(=O)OCCN(CC)CC)(c1ccccc1)c1ccccc1,normalized growth,"locus YAL013W, strain DEP1, active compounds read low",0.991
same,normalized growth,"locus YAL021C, strain ccr4, active compounds read low",0.981
same,normalized growth,"locus YAL026C, strain drs2, active compounds read low",1.01
same,normalized growth,"locus YAL030W, strain snc1, active compounds read low",0.985
same,normalized growth,"locus YAL040C, strain CLN3, active compounds read low",1.03
same,normalized growth,"locus YBR009C, strain hhf1, active compounds read low",1
same,normalized growth,"locus YBR021W, strain FUR4, active compounds read low",0.92
same,normalized growth,"locus YBR023C, strain chs3, active compounds read low",1
same,normalized growth,"locus YBR171W, strain sec66, active compounds read low",0.998
same,normalized growth,"locus YBR229C, strain ROT2, active compounds read low",1.01
same,normalized growth,"locus YBR231C, strain swc5, active compounds read low",0.992
same,normalized growth,"locus YBR279W, strain paf1, active compounds read low",0.995
same,normalized growth,"locus YCL011C, strain gbp2, active compounds read low",1.01
same,normalized growth,"locus YCL016C, strain dcc1, active compounds read low",0.995
same,normalized growth,"locus YCL029C, strain bik1, active compounds read low",1
same,normalized growth,"locus YCL061C, strain MRC1 (second series), active compounds read low",0.993
same,normalized growth,"locus YCL069W, strain vba3, active compounds read low",1.01
same,normalized growth,"locus YCR088W, strain abp1, active compounds read low",1
same,normalized growth,"locus YDL005C, strain med2, active compounds read low",1
same,normalized growth,"locus YDL035C, strain GPR1, active compounds read low",0.99
same,normalized growth,"locus YDL040C, strain nat1, active compounds read low",1.01
same,normalized growth,"locus YDL074C, strain BRE1, active compounds read low",0.997
same,normalized growth,"locus YDL101C, strain DUN1, active compounds read low",1
same,normalized growth,"locus YDL134C, strain PPH21, active compounds read low",0.979
same,normalized growth,"locus YDL185W, strain tfp1, active compounds read low",0.994
same,normalized growth,"locus YDL192W, strain arf1, active compounds read low",0.994
same,normalized growth,"locus YDR001C, strain nth1, active compounds read low",1.01
same,normalized growth,"locus YDR069C, strain doa4, active compounds read low",0.99
same,normalized growth,"locus YDR101C, strain arx1, active compounds read low",0.986
same,normalized growth,"locus YDR137W, strain rgp1, active compounds read low",1.18 [resistant] (active)
same,normalized growth,"locus YDR150W, strain NUM1, active compounds read low",1
same,normalized growth,"locus YDR159W, strain sac3, active compounds read low",1
same,normalized growth,"locus YDR162C, strain NBP2, active compounds read low",0.997
same,normalized growth,"locus YDR195W, strain ref2",0.909
same,normalized growth,"locus YDR297W, strain sur2, active compounds read low",1
same,normalized growth,"locus YDR318W, strain mcm21, active compounds read low",0.993
same,normalized growth,"locus YDR334W, strain swr1, active compounds read low",1.03
same,normalized growth,"locus YDR335W, strain msn5, active compounds read low",1
same,normalized growth,"locus YDR363W, strain ESC2, active compounds read low",1
same,normalized growth,"locus YDR388W, active compounds read low",0.982
same,normalized growth,"locus YDR392W, strain spt3, active compounds read low",0.962
same,normalized growth,"locus YDR502C, strain sam2, active compounds read low",0.995
same,normalized growth,"locus YEL003W, strain gim4, active compounds read low",0.999
same,normalized growth,"locus YEL037C, strain rad23, active compounds read low",1
same,normalized growth,"locus YEL061C, strain CIN8 (second series), active compounds read low",1.01
same,normalized growth,"locus YEL061C, strain CIN8, active compounds read low",1
same,normalized growth,"locus YER002W, strain NOP16, active compounds read low",1.02
same,normalized growth,"locus YER015W, strain faa2, active compounds read low",1.01
same,normalized growth,"locus YER016W, strain bim1, active compounds read low",0.987
same,normalized growth,"locus YER110C, active compounds read low",0.999
same,normalized growth,"locus YER111C, strain swi4, active compounds read low",1
same,normalized growth,"locus YER155C, strain BEM2 (second series), active compounds read low",0.946
same,normalized growth,"locus YER155C, strain BEM2, active compounds read low",1.01
same,normalized growth,"locus YER167W, strain BCK2, active compounds read low",0.994
same,normalized growth,"locus YFR010W, strain ubp6, active compounds read low",0.994
same,normalized growth,"locus YGL078C, strain dbp3, active compounds read low",1.01
same,normalized growth,"locus YGL086W, strain mad1, active compounds read low",0.988
same,normalized growth,"locus YGL167C, strain pmr1, active compounds read low",0.999
same,normalized growth,"locus YGL173C, strain kem1, active compounds read low",0.99
same,normalized growth,"locus YGL227W, strain vid30, active compounds read low",1.01
same,normalized growth,"locus YGL240W, strain doc1, active compounds read low",0.99
same,normalized growth,"locus YGL248W, strain PDE1, active compounds read low",1.02
same,normalized growth,"locus YGL253W, strain hxk2, active compounds read low",1.01
same,normalized growth,"locus YGR078C, strain PAC10, active compounds read low",0.992
same,normalized growth,"locus YGR135W, strain pre9, active compounds read low",0.958
same,normalized growth,"locus YGR229C, strain SMI1, active compounds read low",0.976
same,normalized growth,"locus YGR252W, strain gcn5, active compounds read low",0.877
same,normalized growth,"locus YHR013C, strain ard1, active compounds read low",0.975
same,normalized growth,"locus YHR027C, strain rpn1, active compounds read low",1
same,normalized growth,"locus YHR030C, strain SLT2, active compounds read low",1 and 0.999
same,normalized growth,"locus YHR079C, strain IRE1 (second series), active compounds read low",1.01
same,normalized growth,"locus YHR079C, strain IRE1, active compounds read low",0.987
same,normalized growth,"locus YHR094C, strain hxt1, active compounds read low",0.987
same,normalized growth,"locus YHR129C, strain ARP1, active compounds read low",1.01
same,normalized growth,"locus YHR142W, strain chs7, active compounds read low",1
same,normalized growth,"locus YHR200W, strain rpn10, active compounds read low",0.993
same,normalized growth,"locus YIL066C, strain RNR3, active compounds read low",0.987
same,normalized growth,"locus YIL073C, strain SPO22, active compounds read low",1.01
same,normalized growth,"locus YIL125W, strain kgd1, active compounds read low",0.996
same,normalized growth,"locus YIR030C, strain dcg1, active compounds read low",0.989
same,normalized growth,"locus YJL092W, strain hpr5, active compounds read low",1
same,normalized growth,"locus YJL095W, strain BCK1 (second series), active compounds read low",0.994
same,normalized growth,"locus YJL095W, strain BCK1, active compounds read low",0.996 and 0.988
same,normalized growth,"locus YJL115W, strain asf1, active compounds read low",0.979
same,normalized growth,"locus YJL129C, strain trk1, active compounds read low",1.01
same,normalized growth,"locus YJL134W, strain LCB3, active compounds read low",1.01
same,normalized growth,"locus YJL154C, strain vps35, active compounds read low",1.01
same,normalized growth,"locus YJL164C, strain tpk1, active compounds read low",1
same,normalized growth,"locus YJL166W, strain qcr8, active compounds read low",0.997
same,normalized growth,"locus YJL168C, strain set2, active compounds read low",0.992
same,normalized growth,"locus YJL187C, strain SWE1 (second series), active compounds read low",1.01
same,normalized growth,"locus YJL187C, strain SWE1, active compounds read low",0.993
same,normalized growth,"locus YJR043C, strain POL32, active compounds read low",1
same,normalized growth,"locus YJR066W, strain TOR1, active compounds read low",0.954
